Results filed as inconclusive are left out. Active and inactive are the calls of the source. Unless noted, calls follow the shape of the dose curve; as a rule, active = well fitted curve in the direction sought with a large enough effect; inconclusive = small, poorly fitted or top-dose-only effect, or another doubt; inactive = no such curve, though single readings can be large; an effect the other way counts as inactive or inconclusive.
Columns and labels:
[1] = qHTS for inhibitors of adenylyl cyclases using a fission yeast platform: a pilot screen against the NCATS LOPAC library (AID 1347410);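 also: plate controls were DMSO vehicle for no effect and DPI positive control for full effect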
Summary of the method: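 Inhibition of GNAS-stimulated AC9 activity in S. pombe was inferred from derepression of a PKA-repressed fbp1-GFP reporter, measured as cytometric fluorescence after 18 h at 30C with compounds at up to 57 µM.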

[2] = Primary qHTS for inhibitors of SARS-S pseudo-typed particle cell entry (AID 1479145; calls by dose curve; also: nearly all actives have a fitted effect of over 45% in size; as to activity change, negative = inhibition: series mostly up to about 57 µM; % is scaled to controls: 0 for no effect and ±100 for the full control effect)
[3] = Primary qHTS for Huh7 cytotoxicity: counterscreen for inhibitors of MERS-S pseudotyped particle cell entry (AID 1479147; calls by dose curve; as to activity change, negative = cytotoxicity: % is scaled to controls: 0 for no effect and ±100 for the full control effect)
[4] = Primary qHTS for inhibitors of MERS-S pseudo-typed particle cell entry (AID 1479149; calls by dose curve; also: nearly all actives have a fitted effect of over 60% in size)
[5] = Primary qHTS for Vero E6 cytotoxicity: counterscreen for inhibitors of SARS-S pseudo-typed particle cell entry (AID 1479150; calls by dose curve)
[6] = target: Calcium and integrin-binding protein 1 (Homo sapiens) (UniProt Q99828); test: Validation qHTS for Identification of Calcium Integrin Binding protein 1 (CIB1) Competitor (AID 1508618); also: % is scaled to controls: 0 for no effect and ±100 for the full control effect
Sequence of Calcium and integrin-binding protein 1 (Homo sapiens) (Q99828 whole entry, looked up): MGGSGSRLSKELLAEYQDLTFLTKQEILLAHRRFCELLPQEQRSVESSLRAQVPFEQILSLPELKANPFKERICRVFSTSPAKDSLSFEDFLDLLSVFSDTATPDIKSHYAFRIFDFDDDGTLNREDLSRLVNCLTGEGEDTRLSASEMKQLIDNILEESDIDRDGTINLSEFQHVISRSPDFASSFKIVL
Summary of the method: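 In this qHTS validation, the LOPAC set (up to 114 uM) was tested for blocking CIB1 binding to a fluorescein-tagged alphaIIb peptide, with FP detection at 480/540 nm.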

[7] = qHTS to identify inhibitors of the type 1 interferon - major histocompatibility complex class I in skeletal muscle: primary screen against the NCATS Mechanism Interrogation Plate v5.0 (MIPE) Libary (AID 1347411); also: nearly all actives have a fitted effect of over 65% in size; also: potency is read from the fitted curve at half-maximal effect;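 as to activity change, negative = inhibition: plate controls were vehicle for no effect and reference inhibitor for full effect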
Summary of the method: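 Luminescence from CRISPR HiBit-tagged endogenous HLA-B in human myoblasts reported MHC class I level after 24 h of IFN-beta (4 ng/ml) plus compound. Compounds ran as 11-point 1:3 series, top 46 uM final.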

[8] = target: Calcium and integrin-binding protein 1 (Homo sapiens) (UniProt Q99828); test: Primary qHTS for Identification of Calcium Integrin Binding Protein 1 (CIB1) Competitor (AID 1508620); also: potency is read from the fitted curve at half-maximal effect
Summary of the method: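 Fluorescence polarization competition: GST-tagged CIB1 (1 uM final) preincubated with compound 15 min at room temperature, then FITC-labelled alphaIIb peptide (100 nM final) added. After 15 min at room temperature, polarization read at Ex 480/Em 540.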

[9] = target: Protein phosphatase 1D (Homo sapiens) (UniProt O15297); test: RapidFire Mass Spectrometry qHTS Assay for Modulators of WT P53-Induced Phosphatase 1 (WIP1) (AID 1347424);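 also: series mostly up to about 63 µM; plate controls were DMSO wells for no effect and GSK830371 inhibitor control at 10 µM for full effect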
Sequence of Protein phosphatase 1D (Homo sapiens) (O15297 whole entry, looked up): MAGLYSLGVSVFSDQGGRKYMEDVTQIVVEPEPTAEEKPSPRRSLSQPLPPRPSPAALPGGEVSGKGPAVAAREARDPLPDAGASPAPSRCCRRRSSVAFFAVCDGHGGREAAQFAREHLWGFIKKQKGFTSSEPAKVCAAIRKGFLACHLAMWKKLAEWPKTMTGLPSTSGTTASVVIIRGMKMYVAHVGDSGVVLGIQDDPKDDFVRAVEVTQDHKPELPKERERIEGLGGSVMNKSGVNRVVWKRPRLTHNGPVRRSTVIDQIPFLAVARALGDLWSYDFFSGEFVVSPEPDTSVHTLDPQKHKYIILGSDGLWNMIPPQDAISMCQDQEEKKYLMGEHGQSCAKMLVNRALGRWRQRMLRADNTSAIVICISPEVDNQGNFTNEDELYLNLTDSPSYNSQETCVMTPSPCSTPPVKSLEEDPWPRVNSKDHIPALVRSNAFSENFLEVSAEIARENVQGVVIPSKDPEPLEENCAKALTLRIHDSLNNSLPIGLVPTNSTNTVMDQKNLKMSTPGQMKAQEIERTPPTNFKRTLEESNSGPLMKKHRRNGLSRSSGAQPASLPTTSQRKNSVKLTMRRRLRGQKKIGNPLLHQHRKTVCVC
Summary of the method: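 RapidFire MS readout of dephosphorylated VEPPL-S-QETFS product, with 1 uM isotope-labelled peptide standard. Reaction: 10 nM WIP1, 2 uM phosphopeptide substrate, 5 min, room temperature, after 1 h compound preincubation; stopped with 0.5% formic acid.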

[10] = target: Protein phosphatase 1D (Homo sapiens) (UniProt O15297); test: Rhodamine-PBP qHTS Assay for Modulators of WT P53-Induced Phosphatase 1 (WIP1) (AID 1347425); also: % of control where 0% means no effect
Summary of the method: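 Steps: enzyme with Rh-PBP sensor and compounds, room-temperature incubation of 1 hr, baseline read, addition of VEPPL-pS-QETFS (10 uM final), kinetic fluorescence reads at 525/598 nm. Activity equals final minus baseline signal.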

[11] = Primary qHTS for inhibitors of La Crosse Virus (LACV) - induced cell death in SH-SY5Y cells (AID 1508616);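 also: top concentration of the series differs between compounds; 0% = infected DMSO wells and 100% = uninfected DMSO wells; higher means more rescue of cells from virus-induced death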
Summary of the method: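 Rescue of virus-induced death was read as ATPLite luminescence after 6 days at 37C, scaled between DMSO wells with LACV and without virus. Cells were SH-SY5Y, 6000/well, infected at 0.01 MOI after compound addition.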

[12] = target: Calcium and integrin-binding protein 1 (Homo sapiens) (UniProt Q99828); test: Confirmatory qHTS for Identification of Calcium Integrin Binding Protein 1 (CIB1) Competitor (AID 1508617); also: potency is read from the fitted curve at half-maximal effect; nearly all actives have a fitted effect of over 65% in size
Summary of the method: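 Binding competition between test compounds and fluorescent alphaIIb peptide for 1 uM CIB1-GST is monitored by FP at 480/540 nm. Final compound range is up to 114 uM; unlabeled peptide serves as reference competitor.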

[13] = Confirmatory qHTS for small molecule stabilizers of the endoplasmic reticulum resident proteome: Secreted ER Calcium Modulated Protein (SERCaMP) assay (AID 1508628); also: series mostly up to about 76 µM; % is scaled to controls: 0 for no effect and ±100 for the full control effect; nearly all actives have a fitted effect of over 40% in size
Summary of the method: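 Reporter secretion upon ER calcium depletion (100 nM thapsigargin, 4 h, 37C) is measured as medium luminescence with coelenterazine, after 16 h compound pretreatment of SH-SY5Y-GLuc-SERCaMP cells; primary at three concentrations up to 38.3 uM, follow-up at 11 (up to 76.6 uM).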

[14] = Validation qHTS assay for inhibitors of Activation Induced Cytidine Deaminase (AID): UDG Counterscreen signal (AID 1347427); also: 0% is about no effect
Summary of the method: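 Fluorescence at 560 nm excitation, 665 nm emission reports UDG signal after 250 mM NaOH (2x) addition and 30 min. Enzymes (AID 1 uM, UDG 2 U/mL, at 4/3x) preincubated 10 min with compound, then 4 h with 4x 250 nM DJC20/DJC23 substrate at room temperature.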

[15] = target: Single-stranded DNA cytosine deaminase (Homo sapiens) (UniProt Q9GZX7); test: Validation qHTS assay for inhibitors of Activation Induced Cytidine Deaminase (AID): AID signal (AID 1347429); also: % is scaled to controls: 0 for no effect and ±100 for the full control effect
Sequence of Single-stranded DNA cytosine deaminase (Homo sapiens) (Q9GZX7 whole entry, looked up): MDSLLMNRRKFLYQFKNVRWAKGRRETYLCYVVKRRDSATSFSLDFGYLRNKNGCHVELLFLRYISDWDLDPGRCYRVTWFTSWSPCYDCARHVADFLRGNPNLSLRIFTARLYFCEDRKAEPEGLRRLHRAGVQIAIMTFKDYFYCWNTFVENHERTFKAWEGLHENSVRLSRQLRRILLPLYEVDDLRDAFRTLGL
Summary of the method: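 Compounds (final up to 114 uM) preincubated with AID plus UDG; 250 nM DJC20/DJC23 substrate mix (4x stock) added, 4 hr at room temperature, then NaOH, 30 min. Read 1 fluorescence at 540 nm excitation, 590 nm emission.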

CCCCCN(C)CCC(O)(P(=O)(O)O)P(=O)(O)O
inactive: outcome [1] | activity change, negative = inhibition [2] -12.9% [at 11.4 µM] | activity change, negative = cytotoxicity [3] 3.48% [at 11.4 µM] | activity change, negative = inhibition [4] -24.6% [at 11.4 µM] | activity change, negative = cytotoxicity [5] 1.39% [at 11.4 µM] | outcome [6]

C[C@]12CC[C@@H]3c4ccc(OC(=O)N(CCCl)CCCl)cc4CC[C@H]3[C@@H]1CC[C@@H]2OP(=O)(O)O
inactive: Potency [7] | Potency [3] | Potency [4] | Potency [5] | Potency [8]

C[C@@H](N)[C@@H](O)c1ccccc1
inactive: Potency [9] | outcome [10] | Potency [2] | Potency [3] | Potency [4] | Potency [5] | Potency [8]

COC(=O)[C@@H](N)CCCN/C(N)=N/[N+](=O)[O-]
inactive: Potency [9] | outcome [11] | Potency [8]

CCCN(CCC)C(=O)Cc1c(-c2ccc(Cl)cc2)nc2ccc(Cl)cn12
inactive: Potency [9] | outcome [11] | Potency [8]

CC(C(=O)c1ccccc1)N(C)C (stereo not given)
inactive: Potency [9] | outcome [10] | outcome [11] | Potency [8]

CCOC(=O)CC(SP(=S)(OC)OC)C(=O)OCC (stereo not given)
active: Potency [12] 100 µM
inactive: Potency [9] | Potency [3] | Potency [4] | Potency [5] | outcome [11] | Potency [8]

CCN(CC)C(=O)[C@@H]1C=C2c3cccc4[nH]cc(c34)C[C@H]2N(C)C1
inactive: Potency [9] | outcome [10]
active: Potency [8] 63.1 µM

CNCC(=O)c1ccc(O)c(O)c1
inactive: Potency [9] | outcome [10] | Potency [8] | Potency [13]

COP(=S)(OC)Oc1ccc(SC)c(C)c1
inactive: Potency [9] | outcome [10] | Potency [2] | Potency [3] | Potency [4] | Potency [5] | outcome [11] | Potency [8]

Cc1ncsc1CCCl
inactive: outcome [1] | Potency [9] | outcome [14] | outcome [15] | Potency [2] | Potency [3] | Potency [4] | Potency [5] | outcome [6] | Potency [8]

[N-]=[N+]=CC(=O)OC[C@H](N)C(=O)O
inactive: Potency [9] | outcome [10] | Potency [8]

COP(=S)(OC)SCN1C(=O)c2ccccc2C1=O
inactive: Potency [9] | Potency [3] | Potency [4] | Potency [5]

CN1CC[C@]23c4c5ccc(O)c4O[C@H]2[C@@H](O)C=C[C@H]3[C@H]1C5
inactive: Potency [9] | outcome [10] | Potency [8]

NC(=O)c1cc([N+](=O)[O-])cc([N+](=O)[O-])c1
inactive: Potency [9] | outcome [10] | Potency [2] | Potency [3] | Potency [4] | Potency [5] | outcome [11] | Potency [8]

CCN(CCO)CCn1c(Cc2ccccc2)nc2c1c(=O)n(C)c(=O)n2C
inactive: Potency [9] | outcome [11] | Potency [8]

NC1=NC(=O)C(c2ccccc2)O1 (stereo not given)
inactive: Potency [9] | outcome [11] | Potency [8]

O=C1c2ccccc2C(=O)c2ccccc21
inactive: Potency [9] | outcome [10] | Potency [2] | Potency [3] | Potency [4] | Potency [5] | outcome [11] | Potency [8]

COc1cc(CC(C)N)cc(OC)c1OC (stereo not given)
inactive: Potency [9] | outcome [11] | Potency [8]

C[C@]12CC[C@H]3[C@@H](CCC4=CC(=O)CC[C@@H]43)[C@@H]1CC[C@@H]2OC(=O)CCc1ccco1
inactive: Potency [9] | Potency [2] | Potency [3] | Potency [4] | Potency [5] | outcome [11] | Potency [8]

CCOP(=S)(OCC)Oc1ccc2c(C)c(Cl)c(=O)oc2c1
inactive: Potency [9] | outcome [10] | Potency [3] | Potency [4] | Potency [5] | outcome [11]

CC(C)C[C@H](CN)CC(=O)O
inactive: Potency [7] | Potency [8]

COP(=S)(OC)Oc1cc(Cl)c(Cl)cc1Cl
inactive: Potency [9] | outcome [10] | Potency [2] | Potency [3] | Potency [4] | Potency [5] | outcome [11] | Potency [8]

COc1cccc2c1C(=O)c1c(O)c3c(c(O)c1C2=O)C[C@@](O)(C(=O)CO)CC3OC1CC(N2CCOC(OC)C2)C(O)C(C)O1 (stereo not given in full)
active: Potency [7] 0.093 µM
inactive: Potency [9] | outcome [10] | Potency [2] | Potency [4] | Potency [5] | outcome [11]

Clc1cccc(SC2CCNCC2)n1
inactive: Potency [9] | outcome [10] | outcome [11] | Potency [8]

O=C1OC(CCN2CCCCC2)OC1(c1ccccc1)c1ccccc1 (stereo not given)
inactive: Potency [9] | outcome [10] | outcome [11] | Potency [8]

Clc1ccccc1N1CCNCC1
inactive: Potency [9] | outcome [10] | Potency [8]

CC(C)(Oc1ccc(Cl)cc1)C(=O)OCCCOC(=O)C(C)(C)Oc1ccc(Cl)cc1
inactive: Potency [2] | Potency [3] | Potency [4] | Potency [5]

ClCCN1CCCC1
inactive: Potency [9] | Potency [8]

CO[C@@]1(NC(=O)CSC[C@@H](N)C(=O)O)C(=O)N2C(C(=O)O)=C(CSc3nnnn3C)CS[C@@H]21
inactive: Potency [2] | Potency [3] | Potency [4] | Potency [5]

CCOC(=O)[C@H](CCc1ccccc1)N[C@@H](C)C(=O)N1CCC[C@H]1C(=O)O
inactive: Potency [2] | Potency [3] | Potency [4] | Potency [5]

CC(=O)C1CCOC1=O (stereo not given)
inactive: Potency [9] | Potency [8]

Cn1c(=O)c2[nH]cnc2n(C)c1=O
inactive: Potency [2] | Potency [3] | Potency [4] | Potency [5]

Cc1c(Nc2ncccc2C(=O)O)cccc1C(F)(F)F
inactive: Potency [2] | Potency [3] | Potency [4] | Potency [5]

Source: PubChem BioAssay (NCATS)
